Our source for the Potency values is PubChem BioAssay (NCATS).

Structures are written as SMILES. Inconclusive results are not listed. A call without a number means that no potency is given here. The source made the active and inactive calls. Calls follow the shape of the dose curve; as a rule, active = well fitted activation curve with a large enough effect; inconclusive = small, poorly fitted or top-dose-only effect; inactive = flat fitted curve, though single readings scatter.

The test is described as follows: Cellular Toxicity (caspase-3) H-4-II-E (AID 663).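 Also: cells exposed to compound for 16 hr before readout.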 The note with it: H-4-II-E rat hepatoma; Potency: caspase-3 activation; series mostly up to 92.2 µM. The source says:
NIH Chemical Genomics Center [NCGC]
NIH Molecular Libraries Screening Centers Network [MLSCN]
National Institutes of Environmental Health Sciences [NIEHS]
National Toxicology Program [NTP]
We have developed a 1536-well cell-based assay for quantitative high throughput screening (qHTS) against a number of cell lines to determine in vitro caspase 3/7 of small molecules. This particular assay uses the H-4-II-E cell line which is derived from rat hepatoma.
NCGC Assay Protocol Summary:
The Caspase-Glo 3/7 assay (Promega) is a homogeneous method to measure caspase-3 and caspase-7 activities in cultured cells. The quantitation of caspase 3/7 activity is based on the cleavage of a peptide-aminoluciferin substrate. After caspase cleaves the substrate the free aminoluciferin is liberated and serves as the substrate of luciferase, which generates the light. The luminescent signal is proportional to amount of caspase 3/7 activity present.
Using the Caspase-Glo 3/7 assay, the amount of caspase 3/7 activity was measured in the H-4-II-E cell line with complete culture medium following compound treatment for 16 hours. The assay was performed in opaque white 1536-well plates. In the screen, tamoxifen and doxorubicin were used as positive controls. Library compounds were measured for their ability to cause the activation of caspase 3/7 in the cell line, as reflected by an increase in luminescence signal, in a concentration-dependent manner. Data were normalized to the controls for basal activity (DMSO only) and 100% stimulation (100 uM tamoxifen). AC50 values were determined from concentration-response data modeled with the standard Hill equation.
qHTS protocol for caspase 3/7 assay in H-4-II-E cells
[Step] [Parameter] [Value] [Description]
1. Reagent; 5 uL; 1500 H-4-II-E cells/well
2. Time; 5 hr; 37 °C incubation
4. Controls; 23 nL; Tamoxifen 0.23 uM to 100 uM & Doxorubicin 7.0 pM to 100 uM
5. Time; 16 hr; 37 °C incubation
6. Reagent; 5 uL; Caspase-Glo 3/7 reagent
7. Time; 20 min; Room Temperature
8. Detection; Luminescence; Viewlux plate reader
Keywords: caspase 3/7, apoptosis, H-4-II-E cell line, luminescence, NTPHTS, NTPHTS_NCGC, NIEHS, EPA, DSSTox, MLSMR, MLSCN, NIH Roadmap, qHTS, NCGC
As to `CCN(CC)N=O`, the Potency result is “inactive”.

For `Nc1cccc(Cl)c1`, the Potency entry is “inactive”. Consider `O=C(O)c1cccc(Cl)c1`, for which the Potency result was “inactive”.

For `Clc1ccc(Cl)c(Cl)c1`, the Potency entry is “inactive”. As to `O=C(O)c1cc(Cl)ccc1Cl`, the Potency entry is “inactive”. Then `ClCCCCl`, with “inactive”. With `CC(=O)NNc1ccccc1`, the Potency result is “inactive”. As to `C=CC(=O)OCC(C)C`, the Potency result is “inactive”. Regarding `Cc1ccc(N=C=O)cc1N=C=O`, the Potency entry is “inactive”. For `C[N+](=O)[O-]` the value was “inactive”; for `CC(C)CC(C)N` (stereo not given), “inactive”; for `Nc1cc(Cl)ccc1Cl`, “inactive”.

`CC(C)CON=O`: the Potency result is “inactive”. Turning to `CC(C)(Cl)[N+](=O)[O-]`, the Potency result was “inactive”.

With `O=C(Cl)c1ccccc1F`, the Potency entry is “inactive”. With `ClC(Br)Br`, the Potency result is “inactive”.

For the compound `Cc1ccc(N)cc1N`, the Potency result is “inactive”. On to `Clc1cc(Cl)c(Cl)c(Cl)c1`, for which the Potency result is “inactive”. Regarding `CCCCNC(=O)n1c(NC(=O)OC)nc2ccccc21`, the Potency entry was “inactive”. Turning to `O=[N+]([O-])c1ccc(Cl)cc1`, the Potency entry was “inactive”. For `c1ccc(C2CO2)cc1` (stereo not given), the Potency result was “inactive”.

As for `CN(C)C(=O)Cl`, the Potency result is “inactive”. With `CC(C#N)CCC#N` (stereo not given), the Potency entry was “inactive”.

With `COC(=O)Nc1cccc(OC(=O)Nc2cccc(C)c2)c1`, the Potency entry is “inactive”.

Consider `c1ccc(OCC2CO2)cc1` (stereo not given), for which the Potency result was “inactive”. Regarding `CC1CC(=O)O1` (stereo not given), the Potency entry is “inactive”. `Nc1cc(Cl)cc(Cl)c1`: the Potency entry was “inactive”. With `O=C(O)C(Cl)(Cl)Br`, the Potency result was “inactive”. As to `C=C(Cl)CCl`, the Potency entry is “inactive”.

As for `O=[N+]([O-])c1ccccc1-c1ccccc1`, the Potency entry was “inactive”. Then `N#CC(Cl)(Cl)Cl`, with “inactive”; and `Clc1ccc(C(Cl)(Cl)Cl)cc1Cl`, with “inactive”. Take `C=CC#N`: the Potency entry is “inactive”. For `Nc1cc(Cl)ccc1O` the value was “inactive”; for `Nc1c(Cl)cc([N+](=O)[O-])cc1Cl`, “inactive”; for `Cc1cc(-c2cc(C)c(N)c(C)c2)cc(C)c1N`, “inactive”. For `OCCBr` the value was “inactive”. As for `C=CC=O`, the Potency entry was “inactive”. In the case of `CC(C)OS(C)(=O)=O`, the Potency entry was “inactive”.

As for `c1ccoc1`, the Potency result was “inactive”.
